Measurements taken from PubChem BioAssay AID504333 (National Center for Advancing Translational Sciences (NCATS), 2011).
Values joined by “and” are separate entries in the source; they are usually repeats but may differ in a detail not shown here. Identical values can stand only once. Screen size: about 360,000 compounds; about 16,000 (4.4%) were called active. Inconclusive results (about 9%) are left out. Calls follow the shape of the dose curve; as a rule, active = well fitted inhibition curve with a large enough effect; inconclusive = small, poorly fitted or top-dose-only effect; inactive = no such curve, though single readings can be large or run the other way. The full list was thinned out, with actives kept by preference. Where a structure was tested more than once in an assay, its records may differ in their call.

These compounds were tested against Bromodomain adjacent to zinc finger domain protein 2B (Homo sapiens) (UniProt Q9UIF8) (assay: qHTS Assay for Inhibitors of BAZ2B). Conditions: AlphaScreen BAZ2B-H3K14Ac peptide displacement; series mostly up to 114 µM; activity change, negative = inhibition: at the top concentration.
How it was run: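 Compounds, titrated to a top concentration of 110 uM, were incubated 30 min at room temperature with preformed BAZ2B/acetyl-K14 H3 peptide complex (50 nM each). Proximity signal was measured by AlphaScreen after 20 min with beads.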
% is scaled to controls: 0 for no effect and ±100 for the full control effect; potency is read from the fitted curve at half-maximal effect.
Also: nearly all actives have a fitted effect of over 60% in size.

Bromodomain adjacent to zinc finger domain protein 2B (Homo sapiens), sequence (Q9UIF8 whole entry, looked up, the tested form may be a part): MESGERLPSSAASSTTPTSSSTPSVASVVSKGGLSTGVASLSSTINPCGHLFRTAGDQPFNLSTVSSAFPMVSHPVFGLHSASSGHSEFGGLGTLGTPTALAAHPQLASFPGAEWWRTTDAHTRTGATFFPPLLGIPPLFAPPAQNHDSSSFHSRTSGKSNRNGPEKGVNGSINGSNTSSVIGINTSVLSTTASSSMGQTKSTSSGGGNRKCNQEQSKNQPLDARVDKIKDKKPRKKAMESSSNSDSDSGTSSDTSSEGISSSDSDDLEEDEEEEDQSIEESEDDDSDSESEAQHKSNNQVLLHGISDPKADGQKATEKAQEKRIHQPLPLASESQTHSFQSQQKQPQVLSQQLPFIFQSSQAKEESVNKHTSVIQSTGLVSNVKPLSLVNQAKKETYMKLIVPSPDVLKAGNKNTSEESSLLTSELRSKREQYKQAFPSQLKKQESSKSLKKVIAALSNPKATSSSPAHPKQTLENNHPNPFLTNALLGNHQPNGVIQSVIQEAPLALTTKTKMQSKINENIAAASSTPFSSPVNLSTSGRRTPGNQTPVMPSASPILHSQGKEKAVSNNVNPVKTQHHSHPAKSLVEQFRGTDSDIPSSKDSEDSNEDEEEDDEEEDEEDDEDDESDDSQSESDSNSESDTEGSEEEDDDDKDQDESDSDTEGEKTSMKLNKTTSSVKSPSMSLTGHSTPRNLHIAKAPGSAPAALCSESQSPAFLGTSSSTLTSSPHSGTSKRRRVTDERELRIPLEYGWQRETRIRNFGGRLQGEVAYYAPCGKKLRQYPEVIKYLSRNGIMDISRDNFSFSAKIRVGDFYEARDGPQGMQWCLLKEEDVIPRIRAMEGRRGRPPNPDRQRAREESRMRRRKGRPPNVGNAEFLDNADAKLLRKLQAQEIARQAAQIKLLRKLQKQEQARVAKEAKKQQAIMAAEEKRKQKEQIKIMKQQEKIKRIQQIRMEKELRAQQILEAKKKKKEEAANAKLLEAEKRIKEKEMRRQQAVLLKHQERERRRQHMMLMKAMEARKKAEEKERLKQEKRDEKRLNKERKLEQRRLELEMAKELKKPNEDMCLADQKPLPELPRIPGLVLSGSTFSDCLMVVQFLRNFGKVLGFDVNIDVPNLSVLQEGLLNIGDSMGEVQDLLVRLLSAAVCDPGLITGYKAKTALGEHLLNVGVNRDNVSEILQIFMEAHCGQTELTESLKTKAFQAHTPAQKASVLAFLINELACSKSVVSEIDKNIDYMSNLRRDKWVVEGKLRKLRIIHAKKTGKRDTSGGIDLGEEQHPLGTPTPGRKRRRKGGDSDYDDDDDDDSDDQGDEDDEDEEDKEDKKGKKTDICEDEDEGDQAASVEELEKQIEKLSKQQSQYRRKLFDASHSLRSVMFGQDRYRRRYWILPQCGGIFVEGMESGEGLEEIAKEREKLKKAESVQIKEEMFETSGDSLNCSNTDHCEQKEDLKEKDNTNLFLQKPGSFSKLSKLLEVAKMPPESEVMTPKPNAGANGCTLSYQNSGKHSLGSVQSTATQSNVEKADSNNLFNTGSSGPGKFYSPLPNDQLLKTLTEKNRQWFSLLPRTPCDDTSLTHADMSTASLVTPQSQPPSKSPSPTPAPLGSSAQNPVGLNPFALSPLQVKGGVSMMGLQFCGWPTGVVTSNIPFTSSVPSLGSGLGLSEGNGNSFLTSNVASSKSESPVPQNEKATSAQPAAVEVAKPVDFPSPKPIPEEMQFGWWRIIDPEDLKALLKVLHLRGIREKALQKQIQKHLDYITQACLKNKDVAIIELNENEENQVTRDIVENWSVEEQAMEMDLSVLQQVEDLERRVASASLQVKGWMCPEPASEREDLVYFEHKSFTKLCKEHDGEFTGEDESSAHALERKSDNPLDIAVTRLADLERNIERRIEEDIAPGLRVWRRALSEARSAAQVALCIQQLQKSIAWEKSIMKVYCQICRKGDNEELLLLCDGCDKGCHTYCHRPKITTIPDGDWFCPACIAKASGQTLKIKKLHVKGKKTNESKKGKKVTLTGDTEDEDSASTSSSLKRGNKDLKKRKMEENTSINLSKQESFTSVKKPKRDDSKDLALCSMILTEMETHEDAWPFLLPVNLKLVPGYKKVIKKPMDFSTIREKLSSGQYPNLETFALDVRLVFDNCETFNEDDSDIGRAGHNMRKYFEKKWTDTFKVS

Activity change, negative = inhibition, inactive:
O=C(NCc1ccccc1)c1ccc2c(c1)nc1n2CCCCC1 7.55%, CCOC(=O)c1cccc(NC(=O)c2cc(S(=O)(=O)N3CCCC(C)C3)cn2C)c1 (stereo not given) -18.7%, Cc1ccc(Nc2nc(N3CCOCC3)nc(N3CCOCC3)n2)cc1Cl -13.2%, COc1cccc(CNC(=O)c2ccc3c(Cl)c4c(nc3c2)CCCC4)c1 -9.46%, CCOC(=O)Cn1c(=O)n(-c2ccccc2OC)c2nc(-c3cccc(F)c3)nc(C(N)=O)c21 -12.6%, COc1ccc(N2C(=O)CSC23C(=O)N(Cc2cccc(F)c2)c2ccccc23)cc1Cl (stereo not given) -22.3%, Cc1oc2ccc(O)c(CN3CCCCC3)c2c1C(=O)Nc1cccc(C(F)(F)F)c1 -14.8%, CCOc1ccc(CCNC(=O)c2csc3c2CCCCC3)cc1 3.42%, Cc1cccc(C(=O)Nc2ccccc2N2CCN(c3ccc(F)cc3)CC2)c1 -8.8%, O=C1CC(c2nnc(Cc3ccc(Cl)cc3)o2)CN1c1ccccc1 (stereo not given) -3.8%, Cc1ccc(CN2COc3cc(C)c4c(oc(=O)c5ccccc54)c3C2)cc1 -9.36%, N#Cc1ccc(Oc2cc(C(F)(F)F)nc(-c3ccccn3)n2)cc1 -6.1%, COc1ccccc1CNC(=O)CCCCn1c(=O)c2ccccc2n(CC(=O)Nc2cc(Cl)ccc2C)c1=O 1.31%, COCCNCCOCCOc1cccc(OC)c1 -19%, CC(C)c1ccc(Cn2c(COc3ccccc3)nc3ccccc32)cc1 50.3%, COc1ccc(-c2nc(Cn3c(=O)cc(C)c4c(C)nn(-c5ccccc5)c43)c(C)o2)cc1OC 15.4%, O=C(N/N=C/c1c[nH]c2ccccc12)c1cc2ccccc2o1 -23.5%, CC(C)c1ccc(C2C(C(=O)c3ccco3)=C(O)C(=O)N2CC2CCCO2)cc1 (stereo not given) -25.4%, CCc1ccc(NC(=O)CCS(=O)(=O)c2cc3c(cc2Cl)NC(=O)CO3)cc1 -4.74%, CCc1ccc(CNCc2c(C(=O)O)n(Cc3ccc(F)cc3Cl)c3cc(OC)ccc23)cc1 -4.3%, Cc1cccc2c(=O)cc(CSc3ccccc3NC(=O)C(C)C)[nH]c12 4.37%, CCc1ccc(S(=O)(=O)n2ccnc2)cc1 -13.1%, COc1ccc(CCNC(=O)c2cnc3sc(N4CCCCCC4)nn3c2=O)cc1OC -16.6%, CCC(=O)Nc1cccc(C(=O)OCc2cc(=O)n3nc(CC)sc3n2)c1 -13.9%, COc1ccc(Nc2nc(=O)[nH]nc2C)cc1 1.81%, COc1ccc(S(=O)(=O)N(CC(=O)N/N=C/c2ccccc2C(=O)O)c2ccccc2OC)cc1 -4.57%, CCN(Cc1ccccc1)Cc1c(O)ccc2c(=O)c(-c3ccc(Cl)cc3Cl)coc12 -1.44%, COc1cc(OC)cc(C(=O)OCC(=O)Nc2ccc(F)cc2F)c1 -10.2%, O=C(CSc1n[nH]c(-c2ccccc2)n1)N1CCCCC1 6.63%, Cc1cccc(NC(=S)NCCN(C2CCCCC2)C2CCCC2)c1 -24.5%, CCOc1ccc(CCNC(=O)c2ccc3c(c2)sc2nc(-c4ccc(F)cc4)cn23)cc1OCC 3.83%, COc1cc(CC(=O)Nc2nc(-c3ccc(F)c(F)c3)cs2)cc(OC)c1OC -9.28%, CCCn1c2ccccc2c2cnn(CC(=O)N3CCCC(C(=O)OCC)C3)c(=O)c21 (stereo not given) 2.57%, Cc1cc2c(cc1C)C(c1cccc(OC(C)C)c1)CC(=O)N2 (stereo not given) -1.89%, O=C(c1ccc2c(c1)N(Cc1ccc(Cl)cc1)C(=O)c1ccccc1S2(=O)=O)N1CCCCC1 -21%, COC(=O)c1scc(-c2ccc(C)cc2)c1S(=O)(=O)Nc1cc(Cl)c(OC)cc1OC -22.8%, COc1ccc(-n2nnc(-c3nsc(NC(=O)c4ccc(C)c(C)c4)n3)c2C)cc1Cl -1.44%, COc1cc2ccccc2cc1C(=O)Nc1nc(C)c(C(C)=O)s1 6.28%, Cc1nc2ccccn2c(=O)c1NC(=O)c1c(F)cccc1F 0.0769%, CCOc1c(OC)cc(C2C(C#N)=C(N)Oc3n[nH]c(-c4ccncc4)c32)cc1OC (stereo not given) -6.04%, COC(=O)c1cn(C(=O)c2ccc(Cl)cc2)c2ccccc12 44.8%, Cc1cc2c(cc1S(=O)(=O)CCC(=O)Nc1ccc(OC(F)(F)F)cc1)OCC(=O)N2 1.13%, O=S(=O)(Cc1cc(Cl)nc(-c2cccnc2)n1)c1ccccc1 11%, CCCC(=O)C1=C(N(C)c2ccccc2)CC(C)(C)C(C(=O)OC)C1=O (stereo not given) -4.72%, N#C/C(=C\c1ccccc1C(F)(F)F)C(=O)Nc1ccccc1F 6.18%, CC(=O)NCCC(=O)Nc1cc(S(=O)(=O)N2CCOCC2)ccc1N1CCOCC1 -10.5%, Cc1ccc(NC(=O)CN2C(=O)CC(C)Sc3ccccc32)c(C)c1 (stereo not given) -10.4%, COc1ccc(Cl)cc1NC(=O)CSc1nc(-c2cccs2)cc(C(F)(F)F)n1 4.09%, COC(=O)c1cc(NC(=O)c2cnc(SC)nc2-c2ccccc2)cc(C(=O)OC)c1 2.05%, COc1cccc(NC(=O)CN2C(=O)c3ccccc3Sc3ncccc32)c1 -15.8%, CCCNC(=O)c1ccc2c(c1)ncn2-c1ccc(C)cc1C -0.425%

Potency, active:
O=S(=O)(c1ccc(F)cc1)N1CCN(Cc2ccccc2C(F)(F)F)CC1 28.2 µM, Cc1ccc(C(=O)Nc2nnc(C3=COCCO3)o2)cc1C 50.1 µM, O=C(NC(=S)Nc1ccccc1C(=O)O)c1ccc(-c2ccc(Br)cc2)o1 44.7 µM, Oc1c(Cl)cc(Cl)c(Cl)c1Cc1c(O)c(Cl)cc(Cl)c1Cl 50.1 µM, COc1ccc(C2C(C#N)=C(N)Oc3n[nH]c(C)c32)cc1CN1CCN(c2ccc(F)cc2)CC1 (stereo not given) 50.1 µM, Cc1csc(SCC(=O)Nc2sccc2C#N)n1 56.2 µM, COc1ccccc1Nc1c2c(nc3ccc(NC(=O)/C=C/c4cc(OC)c(OC)c(OC)c4)cc13)CCCC2 11.2 µM, CCOc1cc(/C=N/NC(=O)CN2CCCCC2)ccc1O 56.2 µM, c1ccc(-c2ccccc2OCCN2CCCCC2)cc1 50.1 µM, CCC1=C/C(=C\c2ccc3c(c2)OCO3)C(=O)S1 44.7 µM, COc1cc(/C=C2/C(=O)NN(c3ccc(F)cc3)C2=O)cc([N+](=O)[O-])c1O 39.8 µM, C[N+]1(CCNC(=O)/C=N/O)CCCCC1 79.4 µM, COc1ccc(OC)c(Nc2nc(-c3ccc(O)c(O)c3)cs2)c1 50.1 µM

Potency, inactive and 3.55 µM (active):
Cc1ccccc1OCC(=O)Nc1nnc(S(=O)(=O)N2CCCC2)s1
